PKM2 act = increases activity of human pyruvate kinase M2. P14618. purified PKM2, Kinase-Glo ATP luminescence, activation; response scale: 0% is enzyme alone, no compound. Potency, µM (highest dose often 57.5 µM), for inactives: at the highest dose activation, hits mostly activators. 260,000 compounds, 0.34% hits; note: % is set by controls: 0 for no effect and ±100 for the full control effect; nearly all actives have a fitted effect of over 55% in size
Target sequence (P14618 whole entry, looked up): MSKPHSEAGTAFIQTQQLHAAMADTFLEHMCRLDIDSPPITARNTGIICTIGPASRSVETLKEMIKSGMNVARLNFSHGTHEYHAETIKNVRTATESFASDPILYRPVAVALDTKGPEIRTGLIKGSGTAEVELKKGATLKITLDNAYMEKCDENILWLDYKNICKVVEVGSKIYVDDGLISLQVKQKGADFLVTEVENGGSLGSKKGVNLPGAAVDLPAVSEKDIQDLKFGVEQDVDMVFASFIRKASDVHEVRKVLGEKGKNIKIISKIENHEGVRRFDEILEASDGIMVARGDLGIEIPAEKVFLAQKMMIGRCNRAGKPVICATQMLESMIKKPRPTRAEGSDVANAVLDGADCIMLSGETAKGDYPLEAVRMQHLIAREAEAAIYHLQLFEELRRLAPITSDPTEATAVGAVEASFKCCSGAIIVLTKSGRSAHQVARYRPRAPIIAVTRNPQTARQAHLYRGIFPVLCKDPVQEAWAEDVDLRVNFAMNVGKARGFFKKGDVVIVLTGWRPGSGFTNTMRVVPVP
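hPK-M2, >95% pure; 0.1 mM ADP / 0.5 mM PEP final; imidazole pH7.2 buffer w/ 7 mM MgCl2, 50 mM KCl; 1 h RT; Kinase-Glo lum. Intermediate enzyme activity for dual inhibitor/activator qHTS.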
KAT2A inh = GCN5L2 (KAT2A) acetyltransferase inhibition; GCN5L2 HAT assay, ThioGlo1 CoA-SH fluorescence; Potency, µM (series often up to 58.9 µM), for inactives: top-dose activity change, negative = inhibition, usual class: inhibitors; 390,000 compounds, 0.21% hits; note: % is set by controls: 0 for no effect and ±100 for the full control effect
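Free CoA generated was detected with ThioGlo1 (50uM) fluorescence at Ex340nm/Em540nm, read immediately and after 20 min at room temperature. Enzyme, 20 nM in HEPES pH 7.5 buffer, saw compounds 15 min before adding 75uM H3(1-25) peptide and 70uM acetyl-CoA.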
PLK1 PBD inh = PLK1 (human) polo-box domain binding inhibition. Plk1 PBD binding of FITC phosphopeptide, fluorescence polarization. Potency, µM, for inactives: max response, negative = inhibition, hits mostly inhibitors. 360,000 compounds, 2.8% hits; note: series mostly up to about 57 µM; % is set by controls: 0 for no effect and ±100 for the full control effect; nearly all actives have a fitted effect of over 65% in size
VDR inhibitor = vitamin D3 receptor (human) inhibition | AID 504847 | P11473 | Potency, µM, for the others: max response, negative = inhibition, most hits filed as inhibitors | VDR-SRC2-3 peptide fluorescence polarization, 2 h | 400,000 compounds, 0.93% hits; note: % is set by controls: 0 for no effect and ±100 for the full control effect
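Fluorescence polarization assay measuring small-molecule disruption of VDR binding to the coregulator peptide SRC2-3. Compounds were pin-transferred (23 nl) into the reagent mix and incubated 2 h at room temperature before reading.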
GLS inh = inhibitors of human glutaminase (GLS). O94925. GLS enzymatic activity, qHTS titration. Potency, µM (doses to about 45.5 µM), without a hit: at the top dose activity change, negative = inhibition, actives largely listed as inhibitors. 410,000 compounds, 0.21% hits; note: % is set by controls: 0 for no effect and ±100 for the full control effect
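Read-out is an Amplex red fluorescence increase coupled through glutamate oxidase and HRP, measured before and after 30 min room-temperature incubation. hKGA is in 45 mM KH2PO4 (pH 8.2) with 0.02% Tween-20; glutamine added as 1mM solution.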
Mito fusion act = mitochondrial division inhibition or fusion activation | S. cerevisiae fusion-defective mutant growth rescue, CellTiterGlo 48 h | Potency, µM (top dose mostly 46.1 µM), inactives show at the highest dose growth rescue (activation), hits mostly activators | 320,000 compounds, 0.23% hits; note: % of control where 0% means no effect; nearly all actives have a fitted effect of over 45% in size
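Compounds are tested for their ability to restore growth of mitochondrial fusion-defective yeast strains at non-permissive 37C in YPEG medium over 48 hours. Viability is quantified by luciferase luminescence.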
Active calls of the source: *; u = inconclusive; x = no result given; ! = not confirmed by another sample; [ ] = dose if it differs, or a comment. Hits are enriched below; roughly 3.4% of the tested compounds scored in any of these assays. Calls come from the whole dose curve; as a rule, active = well fitted curve in the direction sought with a large enough effect; inconclusive = small, poorly fitted or top-dose-only effect, or another doubt; inactive = no such curve, though single readings can be large; an effect the other way counts as inactive or inconclusive. Potency is the fitted concentration of half-maximal effect.

SMILES	PKM2 act	KAT2A inh	PLK1 PBD inh	VDR inhibitor	GLS inh	Mito fusion act
CCOc1cc(/C=C2/C(=O)N(c3ccccc3)N=C2C)ccc1OC(=O)c1ccco1	8%	-19%	1.5µM*	u	-24%	-5%
CCN1CCN(c2ncnc3c2nnn3Cc2ccccc2)CC1	3%	-4%	-7%	-21%	1%	-2%
CC(=O)Nc1ccc(S[C@@H](CCN2CC[C@H](C(C)(C)C)CCC2=O)c2ccccc2)cc1	x	u	8.4µM*	u	2%	29%
COc1ccc(NC(=O)CCCCC(=O)Nc2ccc(OC)cc2)cc1	0%	-2%	-10%	9%	7%	2%
CC(=O)O[C@@]1(C(C)=O)CCC2C3CC(C)C4=CC(=O)CC[C@@]4(C)C3CC[C@]21C (stereo partly drawn)	x	-2%	x	u	6%	x
Cc1cc(C)c(Cn2c3ccccc3c3cnn(CC(=O)NCc4ccccn4)c(=O)c32)c(C)c1	x	-8%	-8%	9%	1%	-2%
CS(=O)(=O)N1CCCC(C(=O)Nc2ccc(F)cc2F)C1 (stereo not drawn)	4%	1%	-10%	-10%	-1%	1%
CCc1ccc(NC(=O)/C(C#N)=C\c2ccc(OC)c(C(=O)O)c2)cc1	1%	4%	-30%	-19%	0%	-1%
O=C(Nc1ccc(Cl)cc1)NN1CC(=O)N(c2cccc(C(F)(F)F)c2)CC1=O	-3%	1%	3%	12%	-1%	1%
C[N+](C)(C)CCC(=O)N1C/C(=C/c2ccccc2)C(=O)/C(=C\c2ccccc2)C1	x	x	-11%	79µM*	-9%	x
COc1ccc(C(=O)CCN2CCC(C)CC2)cc1	x	2%	u	79µM*	3%	-4%
COc1ccc(S(=O)(=O)N2CCCC(C(=O)NCCC(C)C)C2)cc1 (stereo not drawn)	x	-4%	24µM*	-13%	2%	0%
C[C@H](NC(=O)C1CC(=O)N(c2ccc3c(c2)OCO3)C1)C(=O)NC1CCCCC1 (stereo partly drawn)	x	-1%	11µM*	u	-1%	2%
COC(=O)c1ccccc1NC(=O)NCc1ccncc1	1%	-2%	21µM*	-2%	7%	-6%
O=C(NNc1ccnc2cc(Cl)ccc12)C1CCCCC1	x	-6%	-13%	-19%	u	-1%
CC1=C(SCCC#N)S/C(=C2\SC(C)=C(SCCC#N)S2)S1	-16%	-19%	12µM*	-100%	11%	8%
NC(=O)C1CCN(C(=O)c2ccc(Cl)c(S(=O)(=O)NCc3ccco3)c2)CC1	x	3%	-11%	0%	2%	-1%
C[N+](C)(C)CCO	x	-7%	x	5%	1%	-39%
CC(C)[C@H]1COCCS(=O)(=O)N1Cc1ccccc1-c1ccccc1	x	-5%	24µM*	u	11%	x
O=C(CNC(=O)C1CCCCC1)OCc1ccccc1	x	x	x	-15%	x	x
Cc1nc(COC(=O)c2ccc(CO)cc2)cs1	u	0%	-9%	2%	-5%	3%
CCNC(=O)CCn1nc(-c2ccc(C)cc2)c2ccccc2c1=O	x	25%	30µM*	-3%	68%	12%
Cc1ccc(OCCSc2nc3ncnc(N)c3[nH]2)cc1	1%	-16%	9.5µM*	u	-23%	4%
COc1ccc(OC(C)C(=O)Nc2ccc(F)cc2F)cc1 (stereo not drawn)	-5%	-5%	21µM*	3%	-1%	4%
O=C1CSC(=S)N1c1ccc(F)cc1	x	1%	x	x	x	2%
SMILES	PKM2 act	KAT2A inh	PLK1 PBD inh	VDR inhibitor	GLS inh	Mito fusion act
Cc1cccc(N(C)c2cc(C)nc3nc(C)nn23)c1	22%	-4%	30µM*	-15%	17%	0%
N#CC1=C(N)Oc2cc(O)ccc2C1c1ccc(Br)s1 (stereo not drawn)	1%	2%	30µM*	-16%	-20%	-28%
O=C(O)CCCN1C(=O)C(=O)/C(=C(/O)c2ccc(Cl)cc2)C1c1ccccc1 (stereo not drawn)	1%	-27%	-30%	10%	6%	-4%
Cc1nc(NCCCN2CCOCC2)c2cnn(-c3ccccc3)c2n1	x	x	4%	-5%	-9%	x
Cc1ccc(-c2nc3[nH]c(=O)cc(NC(=O)C(C)C)n3n2)cc1	-12%	-1%	27µM*	u	25%	-2%
CC(NC(=O)Cn1ncc(Cl)c(Cl)c1=O)C12CC3CC(CC(C3)C1)C2 (stereo not drawn)	2%	-9%	u	u	-1%	u
COc1cc(Cl)c(S(=O)(=O)N2CCCC2)cc1Cl	10%	-1%	0%	1%	4%	4%
Cc1cccc(N2CCN(C(=O)c3ccccc3NC(=O)C3=CSCCO3)CC2C)c1 (stereo not drawn)	x	-11%	24µM*	u	67%	2%
NC(=O)c1cc(N2C(=O)C=CC2=O)ccc1Cl	17%	u	21µM*	20µM*	-5%	-4%
CC(C)(C)OC(=O)N1C[C@H](O)C[C@H]1C(=O)OCC(=O)c1ccc([N+](=O)[O-])cc1	x	-3%	21µM*	u	40%	-3%
Cc1ccc(F)c(NC(=O)/C(C#N)=C(\O)c2ccc(C(C)(C)C)cc2)c1	1%	u	30µM*	u	16%	-2%
S=C1Cc2ccccc2N1	8%	8%	12µM*	2.2µM*	-4%	-29%
Cc1cc(Cl)ccc1NC(=O)CCC(=O)O	3%	-1%	2%	-16%	2%	-2%
CCc1cc(SC#N)cc(C)c1NC(=O)CCl	3%	-4%	12µM*	79µM*	10%	-25%
Nc1c(-c2nc(-c3cccs3)no2)nnn1-c1ccccc1Cl	x	-3%	x	1%	-11%	x
CCCC(=O)Nc1cc(S(=O)(=O)N2CCOCC2)ccc1N1CCCCC1	x	2%	24µM*	89µM*	42%	x
Clc1ccccc1-c1nn2c(-c3ccncc3)nnc2s1	0%	-2%	24µM*	u	-26%	13%
COc1cc(NC(=O)C2CCN(S(=O)(=O)c3ccc(N4CCCC4=O)cc3)CC2)cc(OC)c1	x	-5%	30µM*	-25%	0%	-2%
CC(=O)Nc1ccc(NC(=O)CSc2ccc(-c3cccnc3)nn2)cc1	3%	-5%	-10%	-9%	2%	-1%
O=C(CN(CC1CCCO1)C(=O)CNS(=O)(=O)c1ccc(Cl)cc1)NCc1ccc(F)cc1 (stereo not drawn)	6%	-4%	-5%	-2%	0%	2%
O=C(NC1CCCCC1)c1nc(-c2c(F)cccc2F)oc1-c1ccccc1	x	x	-1%	x	x	x
